Giardia FBPA inh – qHTS Assay for Inhibitors of Fructose-1,6-bisphosphate Aldolase from Giardia Lamblia | Potency, µM (series often up to 59.6 µM), without a hit: at the top dose activity, negative = inhibition, most hits filed as inhibitors | purified Giardia FBPA | actives 0.71% (n = 290,000) | A8B2U2; note: potency is the fitted concentration of half-maximal effect; % is set by controls: 0 for no effect and ±100 for the full control effect; nearly all actives have a fitted effect of over 55% in size
Target sequence (A8B2U2 whole entry, looked up): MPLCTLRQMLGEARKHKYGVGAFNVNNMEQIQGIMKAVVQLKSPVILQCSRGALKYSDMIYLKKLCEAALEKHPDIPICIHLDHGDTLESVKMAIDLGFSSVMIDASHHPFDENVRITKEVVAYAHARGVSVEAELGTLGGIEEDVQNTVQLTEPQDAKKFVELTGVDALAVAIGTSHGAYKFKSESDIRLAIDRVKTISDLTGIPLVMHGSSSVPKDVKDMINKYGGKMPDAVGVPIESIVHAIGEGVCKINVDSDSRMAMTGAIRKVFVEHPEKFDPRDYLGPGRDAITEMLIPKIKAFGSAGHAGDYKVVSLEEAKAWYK
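Giardia FBPA (40 nM reagent) was preincubated 10 min at RT with compound (up to 57.5 uM final), then substrate plus GAPDH/TPI/NAD/arsenate coupling system with diaphorase/resazurin was added; resorufin fluorescence (525/598 nm) was read after 20 min.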
TbPYK inhibitor – qHTS of Trypanosoma Brucei Inhibitors; pyruvate kinase (Trypanosoma brucei), Q57TT1; TbPYK enzyme, Kinase-Glo Plus ATP luminescence, 45 min; Potency, µM (doses to about 76.8 µM), for inactives: at the highest dose activity, negative = inhibition, hits mostly inhibitors; actives 0.12% (n = 410,000); AID 624173, 2012; note: potency is the fitted concentration of half-maximal effect; % is set by controls: 0 for no effect and ±100 for the full control effect; nearly all actives have a fitted effect of over 50% in size
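T. brucei PYK with substrate was exposed to pin-transferred compounds across a concentration series, then started with 130 uM ADP (final). After 45 min at room temperature, Kinase-Glo Plus luminescence was read, normalized and curve-fitted.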
Shiga inhibitor – A qHTS for Small Molecule Inhibitors of Shiga Toxin; inhibition, % at 38.7 µM; Vero cells, Shiga toxin protein synthesis inhibition reporter; AID 2315, 2010; actives 9.2% (n = 290,000); in the data active = inhibition mostly above about 28%, no sharp cut-off; inactive = mostly below about 43%; note: 0% is about no effect
LmPK inhibitor – qHTS Assay for Inhibitors of Leishmania Mexicana Pyruvate Kinase (LmPK); actives 0.37% (n = 290,000); AID 1721, 2009; Q27686; Potency, µM (highest dose often 57.5 µM), inactives show top-dose activity change, negative = inhibition, most hits filed as inhibitors; purified LmPK, Kinase-Glo ATP luminescence, 1 h; note: potency is the fitted concentration of half-maximal effect; % is set by controls: 0 for no effect and ±100 for the full control effect
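ATP generated from ADP (0.1 mM) and PEP (0.5 mM) by 0.1 nM LmPK over 1 h at room temperature (pH 7.2 imidazole buffer) was detected by coupled luciferase luminescence. Values were normalized to uninhibited and no-enzyme wells.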
CHX counter – Cycloheximide Counterscreen for Small Molecule Inhibitors of Shiga Toxin. cell reporter, cycloheximide protein synthesis inhibition counterscreen. max response, %. AID 2314, 2010. actives 12% (n = 300,000); in the data active = max response mostly above about 13%, no sharp cut-off; inactive = mostly below about 14%; note: read at 38.3 µM for the half of the compounds with a filed dose; 0% is about no effect
RE007 growth inh – qHTS Assay for Inhibitors of the HIV-1 protein Vpr; S. pombe RE007 Vpr strain, BacTiter-Glo ATP luminescence, 24 h; Potency, µM (top dose mostly 92.2 µM), without a hit: top-dose activity change, negative = less growth, most hits filed as inhibitors; actives 0.21% (n = 360,000); AID 651644, 2012; active = well fitted falling curve with a large enough effect; inconclusive = small, poorly fitted or top-dose-only effect; inactive = no such curve, though single readings can be large or run the other way; note: potency is the fitted concentration of half-maximal effect; % is set by controls: 0 for no effect and ±100 for the full control effect; nearly all actives have a fitted effect of over 50% in size
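Fission yeast RE007 carrying one integrated HIV-1 vpr copy, seeded at OD 0.01 in PMG+AL medium with 23 nL pinned compound. Grown 24 h at 30 degrees; viability read by BacTiter-Glo luminescence after 5 min.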
Active calls of the source: *; ? = inconclusive; . = not tested or not shown; [ ] = remark or other dose. The sample as a whole holds a higher share of hits than the screen did. Unless noted, calls come from the whole dose curve; as a rule, active = well fitted curve in the direction sought with a large enough effect; inconclusive = small, poorly fitted or top-dose-only effect, or another doubt; inactive = no such curve, though single readings can be large; an effect the other way counts as inactive or inconclusive.

SMILES | Giardia FBPA inh | TbPYK inhibitor | Shiga inhibitor | LmPK inhibitor | CHX counter | RE007 growth inh
O=C(Nc1cccc(Cl)c1)Nc1csc([N+](=O)[O-])c1 | -13% | -7% | 46* | 7% | 16* | -11%
COc1ccccc1OCC(=O)Nc1ccccn1 | -2% | ? | 27 | 13µM* | 27* | ?
c1ccc(CSc2ccc(-c3cccs3)nn2)nc1 | 0% | -6% | 51* | -1% | 44* | 11%
COc1ccc(NC(=O)C2=C(C)Nc3nc(SCc4ccccc4)nn3C2c2cc(OC)ccc2OC)cc1 (configuration not stated) | . | -6% | . | . | . | .
COc1ccccc1C(C)NC(=O)c1ccc(S(=O)(=O)NCc2ccco2)cc1 (configuration not stated) | . | 3% | . | . | . | 30%
COc1ccc(NC(=O)CCCSc2ccccc2)cc1 | 16% | -8% | 28 | 7% | 24* | -9%
COc1ccc(CCN2C(=O)c3oc4cc(C)cc(C)c4c(=O)c3C2c2ccc(F)cc2)cc1OC (configuration not stated) | . | 4% | . | . | . | .
COc1ccccc1CN1CCN(Cc2nc(-c3ccccc3)no2)CC1 | -8% | -9% | 99* | 4% | 35* | -2%
CCC(C)(C)NC(=O)CN(C(=O)C(=O)Nc1ccc2c(c1)OCCO2)C1CC1 | 9% | 3% | 14 | -11% | 12* | 2%
N#CC1=C2SCC(O)(c3ccccc3)N2C(=O)CC1c1ccccc1 (configuration not stated) | -20% | -9% | -13 | 4% | -5 | 1%
Cc1ccc(-n2nc(-c3ccc(OC(F)(F)F)cc3)cc2N)cc1C | -18% | 0% | 33 | -4% | 15* | -15%
COc1ccc(-c2csc(NC(=O)Cc3ccccc3F)n2)c(OC)c1 | . | -2% | 38 | -2% | 14* | -2%
COc1ccc(CCCc2nnc(SCC(=O)Nc3ccc(C)cc3)o2)cc1C | . | 2% | . | . | . | .
COc1ccc(NCc2nnc(SCC(=O)c3ccc(OC)cc3)n2C)cc1 | ? | ? | 28 | -3% | 34* | -13%
O=C(COC(=O)C1CC(=O)N(Cc2ccco2)C1)c1ccc(OC(=O)c2ccccc2)cc1 (configuration not stated) | -1% | -6% | 72* | 0% | 33* | 8%
Cc1ccccc1C(=O)c1cccn1CC(=O)NCc1cccc(Cl)c1 | 12% | -6% | 42* | -2% | 50* | 6%
COC(=O)c1ccc(NC(=O)c2ccc3nc(C)sc3c2)cc1 | -3% | 2% | . | 3% | 77* | -4%
COCC1C2CC[C@H]3C(OCc4ccc(OC)cc4)OC[C@]4(C)[C@H]3C2=C(CN4C(=O)OC(C)(C)C)[C@H](C)C1COC (some centres not stated) | -11% | . | . | . | . | .
O=C(Nc1ccccc1C(F)(F)F)Nc1c[nH]c(=O)[nH]c1=O | . | -4% | . | . | . | .
COc1ccccc1C1C=C(c2ccc(C(C)C)cc2)Nc2nnnn21 (configuration not stated) | . | -6% | . | . | . | .
CSc1nc2c(c(=O)n1-c1ccc(F)cc1)SCC2 | -3% | -15% | -2 | -1% | -1 | -6%
O=C(NNc1ccccc1[N+](=O)[O-])Nc1ccc(Cl)c(Cl)c1 | -25% | 2% | 16* | -1% | 17 | 11%
CC(OC(=O)c1cnc2ccccc2n1)c1ccccc1Cl (configuration not stated) | -5% | 3% | 69* | -2% | 36* | 30%
CC(=O)Nc1ccc(C2NC(=O)c3ccccc3O2)cc1 (configuration not stated) | 0% | 0% | -10 | -6% | -8 | 0%
O=C(Nc1ccc2c(c1)OCCO2)c1ccc(Br)c(S(=O)(=O)N2CCOCC2)c1 | -2% | 2% | 52* | -5% | 32* | 27%
SMILES | Giardia FBPA inh | TbPYK inhibitor | Shiga inhibitor | LmPK inhibitor | CHX counter | RE007 growth inh
COc1ccc(C2=NOC(CNC(=S)N3CCOCC3)C2)cc1 (configuration not stated) | 2% | 4% | 57* | 5% | 34* | -3%
COc1ccc(OC)c(-n2c(-c3cccc(C)c3)n[nH]c2=S)c1 | -14% | 2.5µM* | 8 | ? | -5 | 17%
C#CCn1cnc2c(oc3ccccc32)c1=O | 1% | 1% | 74 | -3% | 34* | 17%
COc1ccccc1-c1nc2n(n1)C(c1ccccc1Cl)C(C(=O)Nc1cccnc1)=C(C)N2 (configuration not stated) | . | 4% | . | . | . | .
COc1ccc(CNC(=S)N/N=C(/C)c2ccccc2)cc1 | -3% | -2% | 84* | 7% | 49* | 33%
CCCOc1ccc(-c2nnc(-c3ccco3)o2)cc1 | 12% | -3% | 36 | -27% | 51* | ?
CC(=O)c1ccc(NC(=O)CSc2nnc(NC(=O)CN3CCOCC3)s2)cc1 | -1% | -6% | 62* | -1% | 18 | 2%
O=C(Nc1cccc(S(=O)(=O)N2CCCCC2)c1)c1cc2ccccc2o1 | . | -9% | . | . | . | 18%
CC1C/C(=N\NC(=O)c2ccc([N+](=O)[O-])cc2)CC(C)(C)C1 (configuration not stated) | -13% | -5% | 16 | 3% | 7 | -16%
Nc1ccc(/C=C/c2ccc3ncccc3c2)cc1 | 5% | 0% | 85* | -14% | 38* | .
COc1cc(CCNC(C)=O)c(C(=O)/C=C/c2cccc(OC)c2OC)cc1OC | 1% | . | . | . | . | .
COc1cc(C)c(NC(=O)COc2ccc3c(c2)OCO3)cc1C | 11% | 3% | 49* | -3% | 20* | -5%
CCCc1ccc(C(=O)NNc2ccc(F)cc2)cc1 | 4% | 3% | 35 | 0% | 17* | 242%
Cc1ccnc(-n2c(-c3ccccc3)nc3ccccc3c2=O)c1 | -3% | 0% | -12 | 1% | 3 | -11%
O=[N+]([O-])c1ccc(CSc2nnc3ccccn23)cc1 | -6% | 0% | 6 | 2% | 7 | -3%
C=CC[N+]1([C@H]2C[C@H]3[C@@H]4CC[C@H]5C[C@H](O)[C@@H](N6CCOCC6)C[C@]5(C)[C@H]4CC[C@]3(C)[C@H]2OC(C)=O)CCCC1 | . | -9% | . | . | . | .
CC(=O)Nc1ccc(NC(=S)Nc2ccc(F)cc2)cc1 | 0% | -6% | 20 | -5% | -1 | 2%
COC(=O)[C@@]1(Cc2ccc(OC)cc2)[C@H]2c3cc(C(=O)N(C)C)n(Cc4ccc(C)c(F)c4F)c3C[C@H]2CN1C(=O)c1ccccc1 | -7% | . | . | . | . | .
Clc1ccsc1-c1ccc2ccccc2n1 | 0% | 14% | 107* | -15% | 57* | -4%
Cc1ccc(S(=O)(=O)n2nccc2-c2c(-c3ccccc3)noc2C)cc1 | -2% | 1% | -5 | 4% | 1 | 5%
COc1ccc2nc(C)c3cc(C)oc3c2c1 | -1% | 6% | -9 | 0% | 0 | -21%
Cc1snc2sc(C(=O)c3ccc(Br)cc3)c(N)c12 | -1% | -4% | 28 | 5% | 27* | -5%
CC(=O)NS(=O)(=O)c1ccc(N=NN2CCCCC2)cc1 | 8% | -3% | -7 | -1% | -2 | 2%

High-throughput results: PubChem, National Center for Advancing Translational Sciences (NCATS)
